{
  "source": "the supplement of paper PMC5662767",
  "note": "Structures can show the parent of a compound that is named as a salt.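 Also: flow cytometry read-out as median GFP intensity of gated cells, compounds added 30 min before Hh-conditioned or mock medium, mock-treated cells serving as unstimulated baseline.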",
  "data": [
    {"system": "Drosophila S2 cl14 SmoIP sensor cells", "assay": "normalized SmoIP GFP fluorescence (untreated unstimulated = 0%, untreated Hh-stimulated = 100%); higher = more Smo activation sensor fluorescence", "conditions": "stimulation: Hh conditioned medium (+Hh); compound concentration: 2 uM; 24 h", "units": {"normalized SmoIP GFP fluorescence": "%"}, "values": [
      {"smiles": "Cc1cc(CN2CCN(c3c(Br)cnc4nc(-c5ccc(N6CCN(C)CC6)cc5)[nH]c34)CC2)no1", "normalized SmoIP GFP fluorescence": 123},
      {"smiles": "CCN1CCN(Cc2ccc(-c3cc4c(N[C@H](C)c5ccccc5)ncnc4[nH]3)cc2)CC1", "normalized SmoIP GFP fluorescence": 97},
      {"smiles": "O=C(c1ccc(F)cc1)N1CCC[C@H](c2nc(-c3ccc(F)cc3)no2)C1", "normalized SmoIP GFP fluorescence": 156},
      {"smiles": "NC(=O)C(c1ccccc1)(c1ccccc1)[C@@H]1CCN(CCc2ccc3c(c2)CCO3)C1", "note": "[darifenacin-hydrobromide]", "normalized SmoIP GFP fluorescence": 116},
      {"smiles": "Cc1cc(Cl)ccc1OCCCC(=O)NO", "note": "[Droxinostat]", "normalized SmoIP GFP fluorescence": 95.2},
      {"smiles": "CCC(C)(Oc1ccc(C2(c3ccc(OC(C)(CC)C(=O)O)cc3)CCCCC2)cc1)C(=O)O", "note": "(centres undefined) [clinofibrate]", "normalized SmoIP GFP fluorescence": 131},
      {"smiles": "O=C(NCc1ccc(Oc2ccccc2)cc1)c1nc(-c2cc(Br)c(O)c(Br)c2)no1", "note": "[iowh032]", "normalized SmoIP GFP fluorescence": 117},
      {"smiles": "C[C@]1(c2nc3c(C(N)=O)cccc3[nH]2)CCCN1", "normalized SmoIP GFP fluorescence": 117},
      {"smiles": "Nc1c(Br)cc(Br)cc1CN[C@H]1CC[C@H](O)CC1", "note": "[ambroxol-hcl]", "normalized SmoIP GFP fluorescence": 106},
      {"smiles": "Nc1cc(F)ccc1NC(=O)/C=C/c1cnn(C/C=C/c2ccccc2)c1", "note": "[rgfp966]", "normalized SmoIP GFP fluorescence": 112},
      {"smiles": "COc1cc2c(cc1OC)CC(=O)N(CCCN(C)C[C@@H]1Cc3cc(OC)c(OC)cc31)CC2", "note": "[ivabradine-hcl-procoralan]", "normalized SmoIP GFP fluorescence": 111},
      {"smiles": "O=c1cc(-c2ccccc2)oc2cc(O)c(O)c(O)c12", "note": "[Baicalein]", "normalized SmoIP GFP fluorescence": 108},
      {"smiles": "C=CC(=O)Nc1ccc2ncnc(Nc3ccc(OCc4cccc(F)c4)c(Cl)c3)c2c1", "normalized SmoIP GFP fluorescence": 99.1},
      {"smiles": "Nc1nc(N)c2nc(-c3ccccc3)c(N)nc2n1", "note": "[triamterene]", "normalized SmoIP GFP fluorescence": 104}
    ]}
  ]
}
